Test results from PubChem BioAssay AID1159580 (chemical genetic matrix, 2015).
About 2,000 (36%) of roughly 5,500 compounds were called active. Not shown: some 18% with an inconclusive outcome. No stated cut-off is given here; in the data, active means normalized growth mostly below about 0.91 (no sharp cut-off); inconclusive means no clear call, values can overlap the other calls; inactive means mostly above about 0.92. Some of the results follow.

Experiment: chemical genetic growth profiling, strain panel (AID 1159580);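 further: tested at 20 µM; growth read once vehicle control cultures reached saturation at 30 °C; 1 = growth at the plate median or of vehicle wells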
Conditions: S. cerevisiae deletion strains, growth OD

Measured: normalized growth

NNC(=O)c1cccnc1Oc1ccccc1
inactive: locus YAL013W, strain DEP1, stronger effect = lower value 1.01 | locus YBR229C, strain ROT2, stronger effect = lower value 0.998 | locus YDL101C, strain DUN1, stronger effect = lower value 1.03 | locus YDR150W, strain NUM1, stronger effect = lower value 1.04 | locus YEL061C, strain CIN8, stronger effect = lower value 1.02 | locus YGR078C, strain PAC10, stronger effect = lower value 1.02 | locus YHR030C, strain SLT2, stronger effect = lower value 1.11 | locus YHR087W, strain rtc3, stronger effect = lower value 1.02 | locus YJR043C, strain POL32, stronger effect = lower value 1.01 | locus YJR075W, strain HOC1, stronger effect = lower value 1.03 | locus YKL190W, strain CNB1, stronger effect = lower value 1.02 | locus YLR039C, strain RIC1, stronger effect = lower value 1.12 | locus YLR058C, strain SHM2 (second series), stronger effect = lower value 1 | locus YLR085C, strain ARP6, stronger effect = lower value 1.12 | locus YLR262C, strain YPT6, stronger effect = lower value 1.01 | locus YML094W, strain GIM5, stronger effect = lower value 1.03 | locus YMR219W, strain ESC1, stronger effect = lower value 1.02 | locus YMR263W, strain SAP30, stronger effect = lower value 1.02 | locus YNL153C, strain GIM3, stronger effect = lower value 1.01 | locus YNL298W, strain CLA4 (second series), stronger effect = lower value 1.08 | locus YNL322C, strain KRE1, stronger effect = lower value 1.01 | locus YNR030W, strain Alg12, stronger effect = lower value 1.03 | locus YPL055C, strain LGE1, stronger effect = lower value 1.02 | locus YPL241C, strain CIN2, stronger effect = lower value 1.04 | locus YPR135W, strain CTF4, stronger effect = lower value 1.14
